Source: PubChem BioAssay (Tox21)
Results filed as inconclusive are left out. Activity calls are given as the source filed them. Unless noted, calls follow the shape of the full dose curve.

Legend:
[1] = Nuclear factor erythroid 2-related factor 2/antioxidant responsive element (Nrf2/ARE) small molecule agonists: qHTS cell viability counter screen in human keratinocytes (AID 1919968; active = well fitted curve in the direction sought with a large enough effect in the repeat runs; an effect the other way counts as inactive or inconclusive; also: nearly all actives have a fitted effect of over 55% in size)
How it was run: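 In human HaCaT keratinocytes stably expressing an ARE-driven luciferase, compound exposure lasted 23 h at 37 C under 5% CO2. Viable cells are quantified with a protease-based fluorogenic reagent (CellTiter-Fluor) read 1 h after addition.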

[2] = biological target: Gonadotropin-releasing hormone receptor (Homo sapiens) (UniProt P30968); experiment: Human gonadotropin-releasing hormone receptor (GnRHR) small molecule agonists, calcium flux assay in GnRHR-HEK293 cells (AID 1920063); also: nearly all actives have a fitted effect of over 35% in size
Chain of Gonadotropin-releasing hormone receptor (Homo sapiens) (P30968 whole entry, looked up): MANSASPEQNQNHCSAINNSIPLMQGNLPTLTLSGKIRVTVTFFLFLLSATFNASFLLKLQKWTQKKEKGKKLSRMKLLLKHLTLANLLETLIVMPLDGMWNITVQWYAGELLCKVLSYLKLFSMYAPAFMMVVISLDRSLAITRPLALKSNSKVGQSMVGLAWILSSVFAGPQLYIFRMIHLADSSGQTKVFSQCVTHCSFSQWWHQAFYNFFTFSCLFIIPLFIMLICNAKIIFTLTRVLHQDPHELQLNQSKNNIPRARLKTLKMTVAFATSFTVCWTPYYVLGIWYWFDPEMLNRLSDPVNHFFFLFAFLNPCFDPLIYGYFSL
How it was run: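 Intracellular calcium rise is the read-out: engineered human GnRHR HEK293 cells, dye-loaded, are exposed to DMSO-dissolved compounds and fluorescence at Ex/Em 480/540 is tracked for 3 min.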

[3] = G protein-coupled receptor (GPCR) small molecule agonists, calcium flux assay: HEK293 wild type cell line counter screen (AID 1920065)
How it was run: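 Fluorescence intensity signals activation. After overnight (18 h) culture and a 1 h calcium dye load at 37 C, compounds are added by pin tool and the plate read at 480/540 nm for 3 min in 1 s steps.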

[4] = p53 small molecule agonists, cell-based qHTS assay with rat liver microsomes (AID 1963578)
How it was run: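 Each plate received p53RE-bla cells, then compound, then rat liver microsomes and NADPH (both 0.5 mg/mL final). Plates were held 16 h at 37 C, and beta-lactamase activity was detected with LiveBLAzer over 2 h.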

[5] = p53 small molecule agonists, cell-based qHTS assay with human liver microsomes: qHTS cell viability counter screen (AID 1963579); also: nearly all actives have a fitted effect of over 45% in size
How it was run: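 Tox21 library compounds, delivered from DMSO stocks, were tested on p53RE-bla cells together with 0.5 mg/mL human liver microsomes and 0.5 mg/mL NADPH (final) over 16 h at 37 C; CellTiter-Glo luminescence served as the cytotoxicity measure.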

[6] = p53 small molecule agonists, cell-based qHTS assay with rat liver microsomes: qHTS cell viability counter screen (AID 1963580); also: nearly all actives have a fitted effect of over 45% in size
How it was run: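 After the beta-lactamase ratio was read, CellTiter-Glo was added to the same wells and luminescence measured at 30 min; cells had been treated 16 h at 37 C with compounds, rat liver microsomes and NADPH (0.5 mg/mL final each).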

[7] = p53 small molecule agonists, cell-based qHTS assay: qHTS cell viability counter screen (AID 1963581); also: nearly all actives have a fitted effect of over 45% in size
How it was run: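 Luminescence from CellTiter-Glo, reflecting ATP content, serves as the cytotoxicity measure; it is taken after the 2 h reporter substrate step in HCT-116 p53RE-bla cells dosed for 16 h at 37 C.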

[8] = biological target: Beta-2 adrenergic receptor (Homo sapiens) (UniProt P07550); experiment: Adrenergic beta2 receptor (ADRB2) small molecule antagonists, cell-based qHTS assay (AID 1963592); also: series mostly up to about 92 µM; nearly all actives have a fitted effect of over 50% in size
Chain of Beta-2 adrenergic receptor (Homo sapiens) (P07550 whole entry, looked up): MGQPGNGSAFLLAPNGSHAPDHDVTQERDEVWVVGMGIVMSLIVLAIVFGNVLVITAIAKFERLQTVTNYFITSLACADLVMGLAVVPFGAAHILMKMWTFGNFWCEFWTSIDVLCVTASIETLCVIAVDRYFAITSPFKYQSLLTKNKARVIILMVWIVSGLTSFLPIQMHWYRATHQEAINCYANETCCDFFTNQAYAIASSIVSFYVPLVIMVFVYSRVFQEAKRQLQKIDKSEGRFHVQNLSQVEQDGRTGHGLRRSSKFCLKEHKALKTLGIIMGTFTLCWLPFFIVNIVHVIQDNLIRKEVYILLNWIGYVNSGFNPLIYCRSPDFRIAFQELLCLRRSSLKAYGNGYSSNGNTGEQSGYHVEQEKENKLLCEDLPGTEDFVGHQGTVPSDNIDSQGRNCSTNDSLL
How it was run: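 Assay format: CHO-ADRB2 cells, 18-20hr seeding at 37C/5% CO2, then compound plus 1nM isoproterenol agonist mix for 0.5hr RT. Homogeneous time-resolved fluorescence cAMP detection after 1hr, expressed as 665/615 nm ratio.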

[9] = biological target: Beta-2 adrenergic receptor (Homo sapiens) (UniProt P07550); experiment: Adrenergic beta2 receptor (ADRB2) small molecule agonists, cell-based qHTS assay (AID 1963593);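 also: CHO cells stably overexpressing human ADRB2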
How it was run: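 CHO cells stably over-expressing ADRB2 were plated overnight at 37C, then dosed with compounds plus a stimulation mix containing 100uM IBMX and 25uM Ro-20-1724 for 0.5hr at room temperature. cAMP was measured by HTRF competition, 1hr.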

[10] = biological target: D(2) dopamine receptor (Homo sapiens) (UniProt P14416); experiment: Dopamine D2 receptor (DRD2) small molecule agonists, cell-based qHTS assay (AID 1963594); also: nearly all actives have a fitted effect of over 35% in size
Chain of D(2) dopamine receptor (Homo sapiens) (P14416 whole entry, looked up): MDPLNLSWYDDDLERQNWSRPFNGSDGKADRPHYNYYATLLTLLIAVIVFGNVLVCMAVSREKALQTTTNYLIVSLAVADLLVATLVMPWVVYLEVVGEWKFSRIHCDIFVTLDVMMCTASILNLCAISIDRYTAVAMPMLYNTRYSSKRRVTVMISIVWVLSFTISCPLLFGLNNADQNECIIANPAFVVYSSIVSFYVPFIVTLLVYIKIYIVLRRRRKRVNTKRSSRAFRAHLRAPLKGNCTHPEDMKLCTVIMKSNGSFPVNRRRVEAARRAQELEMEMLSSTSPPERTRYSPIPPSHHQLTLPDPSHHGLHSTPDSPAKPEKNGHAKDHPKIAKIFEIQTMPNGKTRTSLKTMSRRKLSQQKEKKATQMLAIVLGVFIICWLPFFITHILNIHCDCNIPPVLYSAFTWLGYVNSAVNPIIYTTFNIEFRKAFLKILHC
How it was run: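 HEK293 cells stably expressing human DRD2, pre-treated with PDE inhibitor Ro20-1724 (0.1 mM final) and compound 10 min at room temperature, then stimulated with NKH477 (200nM […]) for 30 min. cAMP read by HTRF (665/620 nm).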

[11] = biological target: D(2) dopamine receptor (Homo sapiens) (UniProt P14416); experiment: Dopamine D2 receptor (DRD2) small molecule antagonists, cell-based qHTS assay (AID 1963595; active = well fitted inhibition curve with a large enough effect in the signal ratio in the repeat runs, with a control signal flat; the % refers to the signal ratio)
How it was run: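 Human DRD2 antagonist qHTS measuring cAMP by HTRF. The cells are exposed to compound for 10 min, then to NKH477 (200 nM) and quinpirole (12 nM) for 30 min at RT, with Ro20-1724 (0.1 mM) present throughout.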

[12] = biological target: KiSS-1 receptor (Homo sapiens) (UniProt Q969F8); experiment: Human kisspeptin (KISS1R) small molecule agonists, calcium flux assay in KISS1R-HEK293 cells (AID 1920064; active = well fitted curve in the direction sought with a large enough effect in the repeat runs; an effect the other way counts as inactive or inconclusive)
Chain of KiSS-1 receptor (Homo sapiens) (Q969F8 whole entry, looked up): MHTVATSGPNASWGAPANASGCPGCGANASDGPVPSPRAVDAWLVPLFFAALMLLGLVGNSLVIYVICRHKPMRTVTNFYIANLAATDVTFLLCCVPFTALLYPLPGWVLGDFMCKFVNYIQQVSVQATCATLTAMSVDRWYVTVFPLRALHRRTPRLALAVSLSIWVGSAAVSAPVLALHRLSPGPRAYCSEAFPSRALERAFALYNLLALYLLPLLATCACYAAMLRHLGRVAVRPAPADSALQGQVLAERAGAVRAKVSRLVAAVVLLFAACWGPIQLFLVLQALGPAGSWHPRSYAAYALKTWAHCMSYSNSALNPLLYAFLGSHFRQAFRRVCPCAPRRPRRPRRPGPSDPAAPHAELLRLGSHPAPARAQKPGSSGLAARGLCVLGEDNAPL
How it was run: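 Concentration-response testing used 15 concentrations in triplicate on human KISS1R-expressing HEK293 cells. Calcium-dependent fluorescence (Ex/Em 480/540) was followed kinetically for 3 min after compound transfer.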

[13] = p53 small molecule agonists, cell-based qHTS assay with human liver microsomes (AID 1963577);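 also: p53 response element beta-lactamase reporter cells with liver microsomes plus NADPH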
How it was run: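 Metabolically competent format: test substances, human liver microsomes and NADPH (both 0.5 mg/mL final) incubated with p53RE-bla cells 16 h at 37 C. Beta-lactamase reporter signal then quantified by fluorescence.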

[14] = p53 small molecule agonists, cell-based qHTS assay (AID 1963582; active = well fitted activation curve with a large enough effect in the signal ratio in the repeat runs, not every such curve was filed as active; the % refers to the signal ratio)
How it was run: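 After plating, p53RE-bla cells sat 5 h in the incubator; compounds or DMSO vehicle were pinned in; a 16 h incubation at 37 C followed; FRET substrate was added and, 2 h later at RT, fluorescence was measured.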

[15] = biological target: 5-hydroxytryptamine receptor 2A (Homo sapiens) (UniProt P28223); experiment: 5-hydroxytryptamine receptor 2A (HTR2A) small molecule antagonists, cell-based qHTS assay (AID 1963586); also: nearly all actives have a fitted effect of over 45% in size
Chain of 5-hydroxytryptamine receptor 2A (Homo sapiens) (P28223 whole entry, looked up): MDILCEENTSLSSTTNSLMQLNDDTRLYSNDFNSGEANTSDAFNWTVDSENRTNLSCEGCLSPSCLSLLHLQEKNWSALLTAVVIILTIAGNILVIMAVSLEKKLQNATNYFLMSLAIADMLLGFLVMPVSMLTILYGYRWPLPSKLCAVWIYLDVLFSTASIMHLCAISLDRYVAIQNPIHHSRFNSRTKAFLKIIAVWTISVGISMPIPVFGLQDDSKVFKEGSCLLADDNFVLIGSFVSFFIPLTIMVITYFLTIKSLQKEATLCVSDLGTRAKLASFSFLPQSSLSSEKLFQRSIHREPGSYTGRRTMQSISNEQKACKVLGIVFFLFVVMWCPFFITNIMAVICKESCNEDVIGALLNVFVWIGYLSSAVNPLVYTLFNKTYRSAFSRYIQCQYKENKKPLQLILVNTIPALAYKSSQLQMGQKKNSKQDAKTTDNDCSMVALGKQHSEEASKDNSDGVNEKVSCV
How it was run: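 CHO cells stably expressing human HTR2A were plated for 18 h at 37 C, then loaded with calcium dye for 1 h. Compounds were preincubated 5 min at room temperature before DOI (4 nM solution) was added. Kinetic fluorescence was read for 3 min.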

[16] = biological target: 5-hydroxytryptamine receptor 2A (Homo sapiens) (UniProt P28223); experiment: 5-hydroxytryptamine receptor 2A (HTR2A) small molecule agonists, cell-based qHTS assay (AID 1963587); also: nearly all actives have a fitted effect of over 30% in size
How it was run: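 CHO cells stably expressing human HTR2A, plated 18 h, loaded with calcium dye 1 h at 37 C. Agonist mode: compounds added and intracellular calcium fluorescence recorded kinetically for 2 min at 1 sec intervals.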

[17] = biological target: Muscarinic acetylcholine receptor M1 (Homo sapiens) (UniProt P11229); experiment: Cholinergic receptor muscarinic 1 (CHRM1) small molecule agonists, cell-based qHTS assay (AID 1963589); also: nearly all actives have a fitted effect of over 35% in size
Chain of Muscarinic acetylcholine receptor M1 (Homo sapiens) (P11229 whole entry, looked up): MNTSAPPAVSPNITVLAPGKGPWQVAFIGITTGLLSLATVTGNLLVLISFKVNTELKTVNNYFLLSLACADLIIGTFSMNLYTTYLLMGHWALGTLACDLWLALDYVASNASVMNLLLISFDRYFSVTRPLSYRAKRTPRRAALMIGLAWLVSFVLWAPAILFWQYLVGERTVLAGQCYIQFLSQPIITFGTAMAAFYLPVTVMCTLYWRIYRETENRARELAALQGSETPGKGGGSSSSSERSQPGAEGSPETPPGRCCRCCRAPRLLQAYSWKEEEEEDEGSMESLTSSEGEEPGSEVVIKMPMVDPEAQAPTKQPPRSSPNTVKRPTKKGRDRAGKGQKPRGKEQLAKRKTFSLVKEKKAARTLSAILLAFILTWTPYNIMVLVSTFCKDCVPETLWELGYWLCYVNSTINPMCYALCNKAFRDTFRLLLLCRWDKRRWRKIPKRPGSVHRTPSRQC
How it was run: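 Fluorescent calcium dye reports M1 activation in stably transfected CHO cells. Compounds, 15 concentrations, added after 1 h dye loading at 37 C; kinetic reading at 1 sec intervals.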

[18] = cAMP Responsive Elements (CRE) small molecule antagonists, cell-based qHTS assay (AID 1963591; active = well fitted inhibition curve with a large enough effect in the signal ratio in the repeat runs, not every such curve was filed as active; the % refers to the signal ratio)
How it was run: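 Stimulation used NKH477 at a final 0.25 uM for 3 h in compound-treated CRE-bla HEK293T cells, seeded 18 h beforehand. Reporter activity was measured with LiveBLAzer B/G FRET substrate after 2 h at room temperature.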

[19] = biological target: Muscarinic acetylcholine receptor M1 (Homo sapiens) (UniProt P11229); experiment: Cholinergic receptor muscarinic 1 (CHRM1) small molecule antagonists, cell-based qHTS assay (AID 1963588); also: nearly all actives have a fitted effect of over 40% in size
How it was run: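 Compounds were tested at 15 concentrations in three independent runs. Dye-loaded CHRM1-CHO cells were exposed 5 min at room temperature before stimulation by acetylcholine added at 50nM. Intracellular calcium was read kinetically on FDSS for 3 min.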

[20] = cAMP Responsive Elements (CRE) small molecule agonists, cell-based qHTS assay (AID 1963590)
How it was run: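 Compound exposure lasted 3 h at 37 C/5% CO2 in CRE-bla HEK 293T cells grown in assay medium with 10% dialyzed FBS and 25 mM HEPES. Reporter signal came from LiveBLAzer B/G FRET substrate, 2 h, room temperature.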

Measured: Potency

CCCC1O[C@@H]2C[C@H]3[C@@H]4CCC5=CC(=O)C=C[C@]5(C)[C@H]4[C@@H](O)C[C@]3(C)[C@]2(C(=O)CO)O1 (some centres undefined)
inactive: [1] | [2] | [3] | [4] | [5] | [6] | [7] | [8] | [9] | [10] | [11]

CC(=O)Nc1ncc([N+](=O)[O-])s1
not listed: [2] | [7] | [19] | [20]
inactive: all other assays above

CCC(C)(C)C1CCCCC1OC(C)=O (centres undefined)
not listed: [2] | [9]
inactive: all other assays above

CC(C)Nc1ccccc1
not listed: [5] | [7] | [11] | [12]
inactive: all other assays above

CC/C=C\CCO
not listed: [2] | [11] | [16] | [18]
inactive: all other assays above

CCCN[C@H]1CCc2nc(N)sc2C1
not listed: [3] | [10] | [14] | [16]
inactive: all other assays above

CC(C)(O)Cc1ccccc1
not listed: [2] | [4] | [6]
inactive: all other assays above

CC(C)(N=C=O)c1cccc(C(C)(C)N=C=O)c1
not listed: [4] | [9] | [12] | [13] | [14] | [17] | [20]
inactive: all other assays above

Cn1c(=O)c2c(ncn2C)n(C)c1=O
not listed: [9] | [11] | [12] | [15] | [16] | [17] | [19]
inactive: all other assays above

CCCCCC(=O)CC
not listed: [2] | [9] | [12] | [14]
inactive: all other assays above

CC(C)CCCC(C)CCO (centres undefined)
not listed: [3] | [5] | [19]
inactive: all other assays above

OCCOCCOCCOCCOCCO
not listed: [11] | [12]
inactive: all other assays above

C=CC(=O)CC
not listed: [2] | [11] | [17]
inactive: all other assays above

CCCCCCOCCOCCO
not listed: [2] | [4] | [6] | [9] | [13] | [14] | [17] | [20]
inactive: all other assays above

CCOC(OCC)OCC
not listed: [2] | [12]
inactive: all other assays above
